Test results published in PubChem BioAssay (NCATS).
Results filed as inconclusive are left out. Active and inactive are the calls of the source. Calls come from the whole dose curve; as a rule, active = well fitted curve in the direction sought with a large enough effect in the signal ratio (not every such curve was filed as active); inconclusive = small, poorly fitted or top-dose-only effect, or effect the other way, or a change in a side signal; inactive = no such curve, though single readings can be large or run the other way; the % refers to the signal ratio. Residues, ends and D or L forms follow the SMILES beside them. *: point of attachment. Cbz = O=C(OCc1ccccc1)*

molecular target: Tyrosine-protein phosphatase non-receptor type substrate 1 (Homo sapiens) + Leukocyte surface antigen CD47 (Homo sapiens) (UniProt P78324+Q08722); assay: CD47-SIRPalpha protein protein interaction - HTRF assay qHTS validation (AID 1347058); conditions: TR-FRET HTRF CD47-His / biotin-SIRPalpha binding, ratio 665/615; series mostly up to 38.3 µM; activity change, negative = inhibition: at the top concentration; note: 0% is about no effect
Description: SIRPalpha is a myeloid cell expressed immunomodulatory receptor that binds the tumor expressed immune checkpoint CD47. Therapeutic disruption of this interaction leads to immune-mediated tumor rejection. This assay was used to quantitate CD47-SIRPalpha binding biochemically and evaluate chemical libraries for novel CD47-SIRPalpha inhibitors. To recapitulate the biological interaction of CD47 and SIRPalpha, we designed expression constructs to produce their recombinant, soluble, extracellular interaction domains. CD47 was produced with an N-terminal 6His tag. SIRPalpha was produced with an N-terminal Avi-Tag for site-specific biotin incorporation. The CD47-SIRPalpha interaction was measured by TR-FRET using affinity tag linked reagents (anti-6His-Eu donor and streptavidin-XL665 acceptor). SIRPalpha without biotin incorporation was used as a positive control inhibitor.
SEQUENCE No. (e.g., 1, 2, 3, etc.); […] (e.g., Cells, Incubation, Reagent, etc.); VALUE and DESCRIPTION.
1a. Reagent. 3 uL CD47-His (12.5 nM) and Anti-His Eu Donor reagent (0.7 nM) added to respective wells in Assay buffer; white/solid bottom high base, med bind 1536-well plates (Greiner 789075)
1b. Reagent. 2 uL Assay buffer negative control for background fluorescence
2. Reagent. 23 nL library compounds (7-pt, 1:4 intraplate titration series) or DMSO control transferred by Pin Tool
3. Centrifuge. Centrifuge plate for 30 s at 1000 RPM
4. Incubation.#Incubate reagents at room temperature for 30 min, protected from light
5. Reagent. 2 uL SIRPalpha-biotin (100 nM) in Assay buffer
6. Incubation.#Incubate reagents at room temperature for 30 min, protected from light
7. Reagent. 1 uL SAV-XL665 (85 nM) acceptor reagent added to respective wells
8. Centrifuge. Centrifuge plate for 30 s at 1000 RPM
9. Incubation. Incubate reagents at room temperature for 30 min, protected from light
10. Detector. Measure Top TR-FRET on EnVision (Eu/APC filter set); calculate ratio Ch1/Ch2
1. Assay buffer composition.#Phosphate buffered saline (PBS; 10 mM Phosphate, 137 mM NaCl, and 2.7 mM KCl; pH 7.4), 0.05% IGEPAL CA-630
2. 23nL of […] library compounds (7 plates) or DMSO vehicle control transferred to 9 Greiner white/solid bottom high base, TC plates in 7 interplate 1:5 titrations (see Yasgar, A. et al. 2008) with Pintool. Two of the 9 plates are DMSO-only in compound field at beginning and end of compound library-treated plates.
10. Detector settings#Mirror = LANCE/DELFIA Dual Enh; Ex. Filter = UV2[TRF] 320; Em. Filter = APC 665; 2nd Em. Filter = Europium 615; Measurement h = 6.5; Ex. light (%) = 100; Delay = […]; Window t = 100 us; No. Seq. windows = 1; Time between flashes = 2000us; No. of flashes = 100; No. of flashes for 2nd detector = 100; Calculation: "Ratio Ch1/Ch2"

Chain of Tyrosine-protein phosphatase non-receptor type substrate 1 (Homo sapiens) + Leukocyte surface antigen CD47 (Homo sapiens) (P78324 whole entry, looked up): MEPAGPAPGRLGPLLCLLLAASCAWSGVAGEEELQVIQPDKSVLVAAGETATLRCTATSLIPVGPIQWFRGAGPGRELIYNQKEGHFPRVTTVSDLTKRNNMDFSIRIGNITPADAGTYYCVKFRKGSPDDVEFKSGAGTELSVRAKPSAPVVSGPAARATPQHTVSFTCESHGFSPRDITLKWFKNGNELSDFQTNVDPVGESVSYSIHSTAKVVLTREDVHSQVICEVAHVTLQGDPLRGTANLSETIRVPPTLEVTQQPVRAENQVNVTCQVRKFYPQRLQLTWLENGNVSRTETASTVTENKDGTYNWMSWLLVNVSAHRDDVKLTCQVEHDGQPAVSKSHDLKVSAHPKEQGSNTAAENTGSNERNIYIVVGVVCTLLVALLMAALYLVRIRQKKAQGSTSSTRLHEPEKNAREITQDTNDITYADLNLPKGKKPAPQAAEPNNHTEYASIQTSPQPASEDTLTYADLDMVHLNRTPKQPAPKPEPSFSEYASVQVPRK
Chain of Tyrosine-protein phosphatase non-receptor type substrate 1 (Homo sapiens) + Leukocyte surface antigen CD47 (Homo sapiens) (Q08722 whole entry, looked up): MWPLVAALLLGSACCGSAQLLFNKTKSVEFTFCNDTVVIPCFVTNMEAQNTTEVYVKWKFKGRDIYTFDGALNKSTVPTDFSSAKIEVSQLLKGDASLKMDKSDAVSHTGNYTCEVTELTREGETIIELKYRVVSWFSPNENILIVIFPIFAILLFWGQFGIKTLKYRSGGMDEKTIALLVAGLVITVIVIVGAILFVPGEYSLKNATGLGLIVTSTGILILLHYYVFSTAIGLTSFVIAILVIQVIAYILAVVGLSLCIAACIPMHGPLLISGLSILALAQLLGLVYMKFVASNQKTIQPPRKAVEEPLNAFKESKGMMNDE

SMILES | activity change, negative = inhibition
O=C(N[C@@H](Cc1ccccc1)C(=O)CCl)OCc1ccccc1 | 1.34% (inactive)
c1ccc(C2CN3CCSC3=N2)cc1 (stereo not given) | -3.13% (inactive)
O=C(OCCN1CCOCC1)C1(c2ccccc2)CCCCC1 | 1.55% (inactive)
O=C(O)CCC/C=C\C[C@@H]1[C@@H](/C=C/[C@H](O)C2Cc3ccccc3C2)[C@@H](F)C[C@@H]1O | -10.3% (inactive)
CCCc1c(-c2ccc(O)cc2)nn(-c2ccc(O)cc2)c1-c1ccc(O)cc1 | 1.19% (inactive)
O[Si](CCCN1CCCCC1)(c1ccc(F)cc1)C1CCCCC1 (stereo not given) | -0.556% (inactive)
CSC(N)=NCCC[C@H](N)C(=O)O | -0.0179% (inactive)
[N-]=[N+]=Nc1ccc(C(=O)CSC[C@H](NC(=O)CC[C@H](N)C(=O)O)C(=O)NCC(=O)O)cc1 | 3.84% (inactive)
CN[C@H](CC(=O)O)C(=O)O | -5.96% (inactive)
Nc1nc2c(nc(Br)n2C2OC3COP(=O)(O)O[C@@H]3C2O)c(=O)[nH]1 (stereo not given in full) | 1.51% (inactive)
Cn1cc(C(F)(F)F)nc1-c1ccc(OCC(O)CNCCOc2ccc(O)c(C(N)=O)c2)cc1 (stereo not given) | -1.64% (inactive)
C=C(C)C1CC=C(C(=O)O)CC1 (stereo not given) | -3.88% (inactive)
COc1cc(C(O)C(=O)O)ccc1O (stereo not given) | -0.962% (inactive)
Fc1ccc(CN(C2=NCCN2)c2c(Cl)cccc2Cl)cc1 | -2.75% (inactive)
CN1C2CCC1CC(OC(c1ccccc1)c1ccccc1)C2 (stereo not given) | -1.74% (inactive)
NC(=O)c1ccccc1 | 2.72% (inactive)
CCCCCCCCCCCCCCCCCCOC[C@H](COP(=O)([O-])OCC[N+](C)(C)C)OC | -4.27% (inactive)
Oc1cc(O)c2c(c1)O[C@H](c1ccc(O)c(O)c1)[C@@H](O)C2 | 1.51% (inactive)
CN(C)CCC(c1ccc(Br)cc1)c1ccccn1 (stereo not given) | -0.862% (inactive)
Cc1nc2c(OCc3ccccc3)cccn2c1CC#N | 1.2% (inactive)

SMILES | activity change, negative = inhibition
N[C@@H](Cc1ccc(O)c(I)c1)C(=O)O | 10.6% (inactive)
CC(N)(C(=O)O)c1ccc(C(=O)O)cc1 (stereo not given) | 0.343% (inactive)
CC(C)[C@H](NC(=O)OCc1ccccc1)C(=O)N[C@H](C=O)Cc1ccccc1 (Cbz-Val-Phe-aldehyde) | -0.321% (inactive)
Cc1nc(N=Nc2ccc(C(=O)O)cc2)c(COP(=O)(O)O)c(C=O)c1O | 9.19% (inactive)
C=CCn1c(=O)c2c(nc(-c3ccc(S(=O)(=O)O)cc3)n2C)n(C)c1=O | 1.92% (inactive)
CC(N)=NCCCC[C@@H](N)C(=O)O | 1.7% (inactive)
C/C(=C\c1ccc(C(=O)O)cc1)c1ccc2c(c1)C(C)(C)CCC2(C)C | -8.88% (inactive)
O=C(O)C1=CCNCC1 | -0.0787% (inactive)
CCOC(=O)C12CC1/C(=N/O)c1ccccc1O2 (stereo not given) | -7.55% (inactive)
O=C(O)CCC(=O)N1CCCC1C(=O)O (stereo not given) | 0.918% (inactive)
Cc1cccc(C2CN(C)CCc3c2cc(O)c(O)c3Cl)c1 (stereo not given) | 7.82% (inactive)
CC(C)C[C@H](NC(=O)C1OC1C(=O)O)C(=O)NCCCCN=C(N)N (stereo not given in full) | 1.64% (inactive)
C[N+](C)(C)CC=O | 2.29% (inactive)
NCCS(=O)O | -0.696% (inactive)
CCCCCCCCCC(=O)NC(CN1CCOCC1)[C@H](O)c1ccccc1 (stereo not given in full) | 0.869% (inactive)
C[C@@H](NCCc1ccc(O)cc1)[C@@H](O)c1ccc(O)cc1 | 5.02% (inactive)
Nc1ncnc2c1ncn2C1CCCO1 (stereo not given) | -8.45% (inactive)
c1ccc(CN2CCC3(CCCc4ccccc43)CC2)cc1 | -0.004% (inactive)
Cc1ccccc1/C=C/C1=NCCN1 | 0.0603% (inactive)
Nc1nc2c(cnn2CCc2ccccc2)c2nc(-c3ccco3)nn12 | -13.4% (inactive)
